Test results: PubChem BioAssay (NCI)
The panel holds about 79,000 compounds, 15% with a hit somewhere; the sample as a whole holds those more often. Values without a mark were called inactive. Calls of active or inactive are those of the source. Cut-off read from the data, not from the text of the source: active = growth inhibition above about 70%; inactive = the rest.

Experiments:
[1] = NCI Yeast Anticancer Drug Screen. Data for the rad50 strain (AID 155);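 note: 0% = growth of vehicle-only cultures of the same strain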; settings: S. cerevisiae rad50 strain growth inhibition, hits give high values
How it was run: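 Compounds were tested on a yeast strain with an engineered DNA damage repair alteration; the reported value is growth inhibition normalised to vehicle treatment.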

[2] = NCI Yeast Anticancer Drug Screen. Data for the mec2-1 strain (AID 157); settings: S. cerevisiae mec2-1 strain, hits give high values
How it was run: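 Strain: mec2-1 (DNA repair/cell cycle alteration). Compound exposure, then growth measured; inhibition expressed relative to vehicle.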

[3] = NCI Yeast Anticancer Drug Screen. Data for the sgs1 mgt1 strain (AID 161);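 note: 0% = growth of cultures given vehicle only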; settings: S. cerevisiae sgs1 mgt1 strain, hits give high values
How it was run: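 Read-out: growth inhibition vs vehicle controls. Cells: mutant yeast strain deficient in DNA damage repair.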

[4] = NCI Yeast Anticancer Drug Screen. Data for the cln2 rad14 strain (AID 165);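 note: 0% = growth equal to vehicle treated cultures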; settings: S. cerevisiae cln2 rad14 strain, hits give high values
How it was run: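 Compounds are applied to the cln2 rad14 yeast strain, and growth is then compared with that of vehicle-treated cultures to give inhibition.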

[5] = NCI Yeast Anticancer Drug Screen. Data for the bub3 strain (AID 167); settings: S. cerevisiae bub3 mutant strain, hits give high values
How it was run: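 Growth of a checkpoint-deficient yeast mutant is measured after compound exposure. Values represent inhibition relative to vehicle.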

[6] = NCI Yeast Anticancer Drug Screen. Data for the mlh1 rad18 strain (AID 175); settings: S. cerevisiae mlh1 rad18 strain growth inhibition, hits give high values
How it was run: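 Read-out is yeast growth inhibition, calculated against vehicle-only controls. The compound was applied to a strain engineered with DNA damage repair alterations.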

[7] = at 5.0 µM (retest, dose inferred, filed as 0.5)
[8] = at 50.0 µM (retest, dose inferred, filed as 5.0)

Compound	growth inhibition [1, 7]	growth inhibition [1, 8]	growth inhibition ([1]; at 50.0 µM)	growth inhibition [2, 7]	growth inhibition [2, 8]	growth inhibition ([2]; at 50.0 µM)	growth inhibition [3, 7]	growth inhibition [3, 8]	growth inhibition ([3]; at 50.0 µM)	growth inhibition [4, 7]	growth inhibition [4, 8]	growth inhibition ([4]; at 50.0 µM)	growth inhibition [5, 7]	growth inhibition [5, 8]	growth inhibition ([5]; at 50.0 µM)	growth inhibition [6, 7]	growth inhibition [6, 8]	growth inhibition ([6]; at 50.0 µM)
Clc1ccccc1C(Cc1c(Cl)cccc1Cl)Cn1ccnc1 (stereo not given)	74% (active)	78% (active)	99.8% (active)	58%	78% (active)	99.8% (active)	70% (active)	91% (active)	99.8% (active)	62%	86% (active)	98.8% (active)	75% (active)	95% (active)	99.7% (active)	77% (active)	92% (active)	99.8% (active)
CC(C)OC(=O)c1ccccc1C(=C1C=C(Br)C(=O)C(Br)=C1)c1cc(Br)c(O)c(Br)c1	85% (active)	95% (active)	90.7% (active)	88% (active)	98% (active)	91.9% (active)	70% (active)	95% (active)	90.9% (active)	96% (active)	97% (active)	88.2% (active)	94% (active)	97% (active)	91% (active)	96% (active)	96% (active)	90.5% (active)
CC(=O)N=C1N(/C=C2\C(=O)Oc3ccccc3C2=O)C(=O)/C(=C/c2ccc(Cl)cc2Cl)N1C	1%	92% (active)	91.8% (active)	11%	96% (active)	95% (active)	7%	90% (active)	94.2% (active)	-3%	91% (active)	89.8% (active)	23%	87% (active)	93.4% (active)	-4%	91% (active)	91.6% (active)
Cn1c2c(c3ccccc31)CCN(CCCN1CCN(c3ccccc3)CC1)C2=O	49%	49%	90.1% (active)	43%	43%	89.2% (active)	58%	58%	90.4% (active)	38%	38%	91.5% (active)	51%	51%	91.3% (active)	41%	41%	84.7% (active)
O=C1C=CC(=O)c2cc(Sc3ccccc3)c(=O)ccc21	16%	37%	81.2% (active)	29%	38%	42.2%	25%	98% (active)	71.7% (active)	33%	72% (active)	39.4%	30%	98% (active)	37%	33%	37%	87% (active)
Cc1ccc(S(=O)(=O)N/N=C2/CC[C@H](C(C)(C)C)C[C@@H]2C)cc1	9%	96% (active)	86.2% (active)	-15%	97% (active)	90% (active)	-2%	98% (active)	77.4% (active)	-35%	85% (active)	87.7% (active)	-18%	97% (active)	84.7% (active)	-1%	98% (active)	76.3% (active)
O=C(O)/C=C/CCC1SCC2NC(=O)NC21 (stereo not given)	96% (active)	96% (active)	80.3% (active)	98% (active)	97% (active)	84.2% (active)	96% (active)	96% (active)	88.3% (active)	94% (active)	95% (active)	84% (active)	97% (active)	97% (active)	87.5% (active)	96% (active)	96% (active)	83% (active)
COc1ccc(C2=C(Cl)C(=O)N(c3ccc(OC)cc3)C(=O)C2(Cl)Cl)cc1	8%	82% (active)	85.6% (active)	-10%	87% (active)	97.8% (active)	9%	88% (active)	67.1%	-4%	42%	56.8%	-8%	84% (active)	94.9% (active)	6%	71% (active)	95.8% (active)
O=C(c1ccc(Cl)c([N+](=O)[O-])c1)c1ccc(Cl)c([N+](=O)[O-])c1	21%	93% (active)	59%	12%	94% (active)	93.4% (active)	13%	90% (active)	85% (active)	1%	80% (active)	39.5%	-8%	95% (active)	96.2% (active)	24%	96% (active)	96.7% (active)
CC1COC(=O)O1 (stereo not given)	-31%	-1%	-4.85%	-3%	-2%	-2.35%	6%	6%	6%	6%	2%	15.2%	3%	4%	-2%	7%	18%	15.8%
